# Source: PubChem (National Center for Advancing Translational Sciences (NCATS))
# This is a sample that favours compounds with a hit; in the whole collection about 2.9% have one here.
# POLK inh: inhibitors of human DNA polymerase kappa | Q9UBT6 | purified Pol kappa, fluorescent DNA synthesis assay, 10 min | Potency, µM (top dose mostly 107 µM), for inactives: at the top dose activity, negative = inhibition, usual class: inhibitors | 0.53% of 400,000 active; further: potency means the concentration at half of the fitted maximal effect; on the % scale 0 is the no-effect control and ±100 the full control effect
#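 Activity was followed as the change in fluorescence between reads at 0 and 10 min after starting the reaction with 50 nM substrate. Beforehand, 10 nM polymerase had been preincubated with compound for 15 min at room temperature.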
# POLI inh: blocks human DNA polymerase iota activity; Q9UNA4; Pol iota fluorescent replication assay, 10 min; Potency, µM (titrated, usually from 115 µM), without a hit: top-dose activity, negative = inhibition, actives largely listed as inhibitors; 1% of 390,000 active; AID 588590; further: potency means the concentration at half of the fitted maximal effect
#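 Fluorescent replication assay read twice, at 0 min and 10 min after adding 50 nM (final) substrate. Enzyme (10 nM) and compounds were first incubated 15 min at room temperature; enzyme-free buffer wells were negative controls.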
# POLH inh: blocks human DNA polymerase eta activity. Q9Y253. recombinant Pol eta, fluorescent DNA replication assay. Potency, µM (highest dose often 114 µM), for the others: top-dose activity change, negative = inhibition, actives largely listed as inhibitors. 1.2% of 390,000 active. AID 588591; further: potency means the concentration at half of the fitted maximal effect; on the % scale 0 is the no-effect control and ±100 the full control effect
#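 Pol eta at 10 nM preincubated with compounds 15 min at room temperature; reaction started with fluorescent substrate (50 nM final) and read kinetically at 0 and 10 min.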
# Pol beta inh: DNA polymerase beta (human) inhibition. Pol beta primer extension/strand displacement, fluorescence kinetic. Potency, µM (highest dose often 114 µM), for inactives: top-dose activity change, negative = inhibition, usual class: inhibitors. P06746. 1.3% of 340,000 active; further: potency means the concentration at half of the fitted maximal effect; on the % scale 0 is the no-effect control and ±100 the full control effect
#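 10 nM enzyme + cpd, 15 min RT; start with substrate 50 nM final; read 0 min and after 10 min RT. Corrected, normalized data; 4-parameter Hill curve fit.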
# PI5P4K alpha inh: blocks human PI5P4K alpha kinase activity | P48426 | PI5P4Kalpha enzyme, ADP-Glo luminescence, 60 min; stronger effect = lower value | max response, % | 1.2% of 330,000 active | AID 652105; active means max response of -50% or lower; inconclusive means between -30% and -50%; inactive means -30% or higher; further: value at the top dose of about 77 µM; on the % scale 0 is the no-effect control and ±100 the full control effect
#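 ADP-Glo luminescence end-point after a 60 min room-temperature kinase reaction. PI5P4Kalpha and substrate in HEPES pH 7.4 buffer with EGTA, 0.1% CHAPS and 5% DMSO; ATP at 5 microM final.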
# 12-LOX inh: inhibitors of human 12S-lipoxygenase ALOX12; P18054; purified 12hLO, xylenol orange hydroperoxide absorbance; Potency, µM (series often up to 108 µM), inactives show top-dose activity change, negative = inhibition, hits mostly inhibitors; 1.1% of 580,000 active; AID 1671190; further: potency means the concentration at half of the fitted maximal effect; on the % scale 0 is the no-effect control and ±100 the full control effect
# Target sequence (P18054 whole entry, looked up): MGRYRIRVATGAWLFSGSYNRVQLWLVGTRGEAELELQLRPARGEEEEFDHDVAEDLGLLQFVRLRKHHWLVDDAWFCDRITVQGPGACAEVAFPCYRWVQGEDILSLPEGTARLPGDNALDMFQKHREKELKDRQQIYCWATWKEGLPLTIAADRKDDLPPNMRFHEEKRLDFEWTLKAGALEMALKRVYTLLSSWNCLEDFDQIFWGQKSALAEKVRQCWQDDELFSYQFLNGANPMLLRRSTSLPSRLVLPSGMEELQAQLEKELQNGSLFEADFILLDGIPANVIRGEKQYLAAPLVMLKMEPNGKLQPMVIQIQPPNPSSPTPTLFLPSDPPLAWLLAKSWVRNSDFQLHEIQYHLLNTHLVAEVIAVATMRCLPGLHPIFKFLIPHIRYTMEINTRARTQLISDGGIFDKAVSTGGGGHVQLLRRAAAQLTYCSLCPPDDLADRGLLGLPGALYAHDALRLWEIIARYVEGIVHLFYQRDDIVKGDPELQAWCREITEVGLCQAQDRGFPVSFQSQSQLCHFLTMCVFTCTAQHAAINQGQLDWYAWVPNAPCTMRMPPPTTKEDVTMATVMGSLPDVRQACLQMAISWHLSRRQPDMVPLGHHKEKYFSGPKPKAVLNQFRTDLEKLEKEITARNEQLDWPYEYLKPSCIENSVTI
#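 Purified human 12hLO at 150 nM in 25 mM Hepes, 0.01% Triton X-100, pH 7.0, preincubated 15 min at room temperature with compound. Reaction started with 40 uM arachidonic acid, 30 min at room temperature. Hydroperoxide measured by Fe-xylenol orange, 573/405 nm absorbance ratio.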
# * marks the source's active call; other numbers are inactive results; ? = inconclusive; . = not tested or not shown; [ ] = remark or other dose. Unless noted, the call rests on the fitted dose curve; in most records, active means well fitted inhibition curve with a large enough effect; inconclusive means small, poorly fitted or top-dose-only effect, or another doubt; inactive means no such curve, though single readings can be large or run the other way.
SMILES,POLK inh,POLI inh,POLH inh,Pol beta inh,PI5P4K alpha inh,12-LOX inh
O=C(CSc1nnc(SCc2cccc3ccccc23)s1)N=Nc1c(O)[nH]c2ccccc12,.,.,.,13µM*,.,.
CC1(C)C(=O)Nc2ccccc2N1C(=O)CSc1nnc2ccccn12,?,?,?,32µM*,-19,-16%
COc1ccc(Cl)cc1C(=O)OCc1cccc(COC(=O)c2cc(Cl)ccc2OC)c1,.,.,.,.,.,-3%
Cn1c(=O)c2c(ncn2CCC(=O)Nc2cccc(Br)c2)n(C)c1=O,.,.,.,.,.,3%
COc1cc(F)cc(-c2ccc(COc3ccc4c(cnn4CCC(=O)O)c3)cc2)c1,.,.,.,.,.,28µM*
CCc1cccc(NC(=O)c2cnc(N3CCCCC3)c3ccccc23)c1,.,.,.,.,.,-19%
COc1cccc(-c2cnc3c(NC=O)cc(-c4cc(OC)c(OC)c(OC)c4)cn23)c1,.,.,.,.,-1,-3%
CC(NC(=O)COc1ccc(/C=N/NC(=O)C(=O)Nc2ccccc2Br)cc1)c1ccccc1 (configuration not stated),9%,?,?,32µM*,12,0%
O=C(Cc1ccccc1Cl)Nc1ccc(S(=O)(=O)Nc2nccs2)cc1,-7%,51%,-23%,-12%,2,22%
N#C/C(=N\Nc1cc(Cl)cc(Cl)c1)c1nnc2n1CCCCC2,-17%,1%,-8%,6%,7,16µM*
O=C(N/N=C/c1cccs1)c1cccc2ccccc12,.,.,.,.,.,12%
CCCc1noc(-c2ccn3c(CNC(=O)c4ccc(C)c(F)c4)nnc3c2)n1,.,.,.,.,.,50µM*
CCCSc1nc2sc3c(c2c(=O)n1-c1ccc(C)c(Cl)c1)CCN(C(C)=O)C3,11%,?,79µM*,?,.,-19%
FC(F)(F)c1ccccc1CN1CCC(Cc2ccccc2)CC1,0%,17%,-13%,73%,12,0.71µM*
O=C1NCCCCCCN(C(=O)CCC2CCCC2)[C@H]2C[C@H](c3nc(Cc4ccccc4)no3)C[C@@H]12,.,.,.,.,.,3%
Cc1ccc(S(=O)(=O)c2nc(Nc3ccccc3)sc2Cl)cc1,0%[60.1 µM],25%,?,4%,-4,-14%
CC(C)NC(=O)N[C@H]1CCN2C(=O)c3cc(-c4ccc(F)cc4F)ccc3NC(=O)[C@H]12,.,.,.,.,.,3%[176 µM]
Cc1ccc(NNC(N)=S)cc1Cl,-1%,8%,-2%,-3%,9,28µM*
Cc1cc(C(=O)OC(C)C(=O)NC2CCCCC2C)c2ccccc2n1 (configuration not stated),.,.,-16%,.,3,1%
CCOc1ccc(Oc2ccc(NC(=O)c3cc(=O)[nH]c4ccccc34)cc2)cc1,.,.,.,.,.,17%
O=C(Cc1n[nH]c(=O)[nH]c1=O)N/N=C/c1cccc(O)c1,4%,1%,-8%,1%,-17,13%
Cc1nc(-c2ccc3c(c2)-c2ccccc2C3)cs1,.,.,.,.,.,0.32µM*
CCCNC(=O)CNC(=O)c1ccc(NC(=O)C2CC2)s1,.,.,.,.,.,-5%
Cc1ccccc1N(CC(=O)NCCSCc1ccco1)S(C)(=O)=O,-11%,56µM*,-11%,?,.,-3%[57.4 µM]
C/C(N)=C(/C#N)C(=O)COC(=O)C1CCN(S(=O)(=O)c2cccs2)CC1,-18%,-7%,-18%,.,1,-28%
SMILES,POLK inh,POLI inh,POLH inh,Pol beta inh,PI5P4K alpha inh,12-LOX inh
O=C(O)c1ccccc1NS(=O)(=O)c1ccc2c3c(cccc13)C(=O)N2,-9%,?,3%,0%,.,?
O=c1c2c(-c3ccco3)csc2nc(SCc2cn3cccnc3n2)n1-c1ccccc1,-23%,?,11µM*,-1%,-67*,?
CN1CCN(c2ccnc(-c3cccnc3)n2)CC1,2%[60.1 µM],.,.,.,.,-14%
O=Cc1cn[nH]c1-c1cccc([N+](=O)[O-])c1,6%,-14%,-7%,-21%,-1,11%
CCCC[n+]1c(/C=C/c2ccc(N(C)C)cc2)sc2ccccc21,?,50µM*,.,.,.,.
O=C(c1cc(-c2ccc(Br)cc2)nc2ccccc12)N1CCC1,-9%,33%,0%,.,-5,25%
CCN(CC)S(=O)(=O)c1ccc(S(=O)(=O)Nc2ccc(SC#N)cc2F)cc1,.,.,.,.,.,-59%
N/C(=N\OS(=O)(=O)c1ccccc1)c1ccncc1,2%,20µM*,-5%,22%,-5,-82%
Cc1csc2nc(COC(=O)c3ccccc3NC(=O)COc3ccccc3F)cc(=O)n12,6%[60.1 µM],-15%,-14%,25µM*,.,?
C1=CN2CC=Cc3cc(/C=C/c4ccnc5ccccc45)cc(c32)C1,?,79µM*,.,.,.,.
O=C(Nc1c(-c2ccc3c(c2)OCO3)[nH][nH]c1=O)c1ccccc1,.,.,.,.,-21,28µM*
O=C(NC1(C(F)(F)F)C(=O)Nc2c1c(=O)[nH]c(=O)n2-c1ccccc1)c1ccccc1 (configuration not stated),-22%,12%,-4%,25%,.,?
CCCc1c(CC)c(=N)c2ccccc2n1C,3%,-7%[58.9 µM],-5%,1%,.,5µM*
Nc1ccccc1SC(CC(=O)c1ccccc1)c1ccc([N+](=O)[O-])cc1 (configuration not stated),.,.,-6%,.,-22,?
CC(C)(C)NC(=O)C12CC3CC(CC(Cl)(C3)C1)C2,-1%,5%,-9%,5%,2,1%
CCOc1ccc(C(=S)NC2CCCCC2)cc1OCC,-10%,-5%,-6%,8%,?,35µM*
CN(C)c1ccc(CN2CCC3(Cc4ccccc4NC3=O)C2)cc1 (configuration not stated),.,.,.,.,.,63%[176 µM]
S=C1SCN(Cc2ccccc2)CN1Cc1ccccc1,-6%,-9%,-16%,-5%,8,7%
CC(=S)/C=C1\Sc2ccccc2N1C,-11%,?,3%,-19%,.,10µM*
Cc1ccc(C(=O)CSc2nnc(-c3ccccc3)n2-c2ccccc2)cc1,8%,27%,-7%,3%,.,-24%
COc1ccc2oc(-c3ccc(C)c(NC(=O)C(C)C)c3)nc2c1,.,.,.,.,.,22%
CCOc1ccc(/C(O)=C2\C(=O)C(=O)N(c3nccs3)C2c2ccc(C)cc2)cc1 (configuration not stated),.,.,.,.,.,6.3µM*
CCN(CC)C(=O)Cc1c(C)[nH]c2ccc(F)cc12,.,.,.,.,.,15%
Cc1ccc2nc(-c3ccc(NC(=O)CSCC(=O)O)cc3)sc2c1,-19%,2%,2%,-15%,-2,-13%
CCSC1=NC(C)(C)C=C(/C=C/c2ccc(Cl)cc2Cl)N1,-1%,-4%,-20%,3%,-2,40µM*
